The source of these data is PubChem BioAssay AID1259312 (Keith Lab, Institute of Cancer Science, University of …, 2017).

The campaign covered roughly 4,500 compounds. About 200 (4.4%) were called active. What follows is part of a selection rich in actives, with near analogues and random picks from the rest. Unmarked numbers belong to inactive results.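 Rule for the calls: active = cell survival measured by absorbance rises more than 2.5-fold over infected cells without compound; inactive = the rest.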

A short description of the experiment: survival after telomere uncapping, modulators, primary screen, cell-based (AID 1259312).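 Note: virus expresses mutant telomerase RNA that uncaps telomeres and kills cells; compound added 2 days after infection so exposure lasts 3 days.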 To be noted: HCT116 + Ad-hTR-mut, MTT, 5 d; at 10 µM, hits give high values.
Consider `COc1cc(OC)cc(C2SC(N)=C(C#N)C(N)=C2C#N)c1` (stereo unspecified), for which the fold change is -1.62. The figure for `CC(=O)NS(=O)(=O)c1ccc(N)cc1` is -1.73; for `Cc1cc2ccc(=O)oc2cc1OC[C@@H](O)C(C)(C)O` it is -1.35. The result for `N#CC1=C(N)N(Cc2ccccc2)C2=C(COC/C2=C/c2cccnc2)C1c1cccnc1` (stereo unspecified) reads 2.64 (active). For the compound `Cn1c(=S)n(CCSc2nc3ccccc3n2C2CCCCC2)c2ccccc21`, the fold change was -2.22. The result for `O=C(CC(c1ccc(Cl)c(Cl)c1)C1CCCCCC1=O)c1ccc(Cl)cc1` (stereo unspecified) reads -1.72; that for `Cc1nc(N=C(N)N)nc2ccccc12`, 3.38 (active). The result for `C=CCN(CC=C)C(=O)Cc1cccs1` reads -1.46. As for `COC(=O)c1cc2cc(Br)ccc2o1`, the fold change was -2.17.

As for `N#CC1(C#N)C(c2ccc(Cl)cc2Cl)C(C(=O)c2ccccc2)N2c3ccccc3C=CC21` (stereo unspecified), the fold change is 1.29. The result for `Cc1sc2c(c1C)C(=O)NC(/C=C/c1ccc3c(c1)OCO3)N2` (stereo unspecified) reads -1.11; that for `NNC(=S)Nc1ccccc1`, 2.03.

On to `CCOC(=O)c1sc(N)nc1C`, for which the fold change is 1.75. The figure for `CC(CC(=O)O)n1ccnc1` (stereo unspecified) is 1.78. Consider `O=C1CC(=O)N(c2ccc(Br)cc2)N1`, for which the fold change is -1.32.

On to `CS(=O)(=O)Nc1ccc2c3c(cccc13)CC2`, for which the fold change is 2.67 (active).

On to `O=C1/C(=C/c2ccc3c(c2)OCO3)CCc2ccccc21`, for which the fold change was -2.22. The entry for `Cc1cc(=O)[nH]c(SCc2ccon2)n1` is “inactive”; for `O=c1[nH]nc(CSCc2ccc(Cl)cc2)[nH]1` it is “inactive”; for `O=C1Nc2ccccc2C1=Nc1ccc(SC(F)F)cc1` it is “active”. The entry for `CN=C1/C(=N/O)C=CC2CCCCC12` (stereo unspecified) is “inactive”; for `O=c1[nH]c(O)c(C=Nc2ccccc2Br)c(=O)[nH]1` it is “inactive”. The result for `Cc1nc2ccccc2nc1NO` reads “active”; that for `O=[N+]([O-])c1ccc(O)c(N=Cc2cc(Br)cc(Br)c2O)c1`, “active”; that for `O=[N+]([O-])c1cc(Br)cc(C=NCCCCCCN=Cc2cc(Br)cc([N+](=O)[O-])c2O)c1O`, “inactive”.

On to `O=[N+]([O-])c1ccc(C=NC2CCCc3c2[nH]c2ccc(Br)cc32)cc1` (stereo unspecified), for which the fold change is 1.22. The figure for `O=[N+]([O-])c1ccc(Cl)c(N2CCCC2)c1` is 2.03; for `c1ccc(-c2ccc3ccccc3n2)nc1` it is -1.13; for `Cc1c(C(=O)OC(C)C)sc(NC(=O)C(F)(F)C(F)(F)C(F)(F)C(F)(F)F)c1C(=O)OC(C)C` it is -1.73. As to `COc1cc2c(cc1N)OCO2`, the fold change is -1.08. The result for `COc1cc(OC)cc(-c2nc(N)n[nH]2)c1` reads 1.56; that for `COc1ccccc1OCCSc1nc2ccccc2o1`, -1.24. As for `CCc1ccc(C(C2C(=O)CC(C)(C)CC2=O)C2C(=O)CC(C)(C)CC2=O)s1`, the fold change was -2.62.

Regarding `CC(=O)[C@H]1CC[C@H]2[C@@H]3CCC4=CC(=O)CC[C@]4(C)[C@H]3CC[C@]12C`, the fold change was 1.4.

For `CN=C1S/C(=C/c2ccc(C)o2)C(=O)N1C`, the fold change is -1.34.

`Fc1ccccc1CSC1=NCCN1`: the fold change is 3.44 (active).

On to `Cn1nnnc1SCC(=O)Nc1ccc(F)c(Cl)c1`, for which the fold change is -2.05. As for `Cc1[nH][nH]c(=O)c1C(c1ccncc1)C(C#N)C#N` (stereo unspecified), the fold change was 3.56 (active). The figure for `COc1cc2c(Cc3c4c5c(cc(OC)c(OC)c5c5c(OC)c(OC)ccc35)CCN4C)c3c4c(cc(OC)c(OC)c4c2cc1OC)CCN3C` is -1.39.

Regarding `NNC(=O)COc1ccc2c(c1Br)CCCC2`, the fold change is 2.77 (active). The figure for `Cc1cc(C)n(-c2nc(N3CCOCC3)nc(N3CCOCC3)n2)n1` is 1.04; for `Clc1ccc(Cl)c(N=Cc2cc3ccccc3nc2Cl)c1` it is 1.49. As for `Cc1ccc(C2C(C#N)=C(N)OC3=C2C(=O)CC(C)(C)C3)s1` (stereo unspecified), the fold change is -4.43. The figure for `c1ccc(N/N=C2/C/C(=N\Nc3ccccc3)c3ccccc32)cc1` is -1.1; for `O=[N+]([O-])c1cc(CN2CCCC2)c2cccnc2c1O` it is 3.06 (active); for `N#C/C(=C\c1ccccc1/C=C(\C#N)c1ccc2c(c1)OCO2)c1ccc2c(c1)OCO2` it is 1.78. The result for `CCCCC(CC)C(=O)NC(C)(C)C` (stereo unspecified) reads 1.34. For `O=C1c2ccccc2C(O)(O)C1(O)C1(O)C(=O)c2ccccc2C1(O)O` (stereo unspecified), the fold change was -1.12.

As to `O=C(COc1ccccc1)N=Nc1c(O)[nH]c2ccccc12`, the fold change entry was “inactive”. The result for `S=c1n(CN2CCOCC2)nnn1C1CCCCC1` reads 1.01; that for `Fc1ccc(-c2cnc3ccccc3n2)cc1`, -2.09; that for `CN1CCC2(CC1)C(C#N)=C(N)Oc1n[nH]c(-c3ccccc3)c12`, 3.65 (active). The figure for `COc1ccc2nc(N=C(N)N)nc(C)c2c1` is 1.75. `CC12CC3CC(C)(C1)CC(CC(=O)N1CCN(S(C)(=O)=O)CC1)(C3)C2`: the fold change was 1.25. For `Nc1ncnc2c1ncn2[C@H]1C[C@H](O)[C@@H](COP(=O)(O)O)O1`, the fold change was -1.8.

With `O=S(=O)(c1ccccc1)N1CCN(CCO)CC1`, the fold change was -1.34.

For `CC(C(=O)Nn1cnnc1)N1C(=O)c2ccccc2C1=O` (stereo unspecified), the fold change is -8.91. The figure for `O=C(COc1ccc(Br)cc1)NCC1CCCO1` (stereo unspecified) is -1.54; for `CCOC(=O)/C(C#N)=C/Nc1ccsn1` it is 2.1. Turning to `O=C(O)Cn1cc([N+](=O)[O-])cn1`, the fold change is 2.02. Take `O=[N+]([O-])c1ccc(O)c(C=Nc2ccc(I)cc2)c1`: the fold change result was “inactive”.

On to `CCCOc1ccc(N/C(N)=N/c2nc(C)cc(C)n2)cc1`, for which the fold change is -3.48. The result for `O=[N+]([O-])c1ccccc1S(=O)(=O)n1cnc2ccccc21` reads 3.82 (active); that for `CC(C)(C)NC(=O)Nc1cccnc1Cl`, -1.98. For `O=[N+]([O-])c1ccc(NS(=O)(=O)c2ccccc2)c([N+](=O)[O-])c1`, the fold change was 3.49 (active). The figure for `COC(=O)c1ccc(=O)oc1` is -1.06; for `c1ccc2c(c1)nnn2CN1CCN(c2ccc3c(c2)OCO3)CC1` it is -1.48.

`CC(C)(C)c1ccc(-c2nn(CN3CCC(c4ccccc4)C3)c(=S)n2-c2ccccc2)cc1` (stereo unspecified): the fold change is -1.84. Regarding `Cc1sc(NC(=O)Cn2cnc([N+](=O)[O-])n2)c(C(N)=O)c1C`, the fold change was 1.35.

As for `O=[N+]([O-])c1cccc(S(=O)(=O)Nc2ccc(I)cc2)c1`, the fold change was 1.39. The figure for `N#CC1=C(N)OC2=C(C(=O)CCC2)C1c1cc(F)ccc1F` (stereo unspecified) is 2.83 (active); for `O=S(=O)(Nc1ccc(Br)cc1)c1ccc(Cl)cc1` it is 1.91. With `COC(=O)CNC(=O)c1ccn[nH]1`, the fold change was -1.28. The result for `Cc1ccc(C(c2c(C)[nH]n(-c3ccccc3)c2=O)c2c(C)[nH]n(-c3ccccc3)c2=O)o1` reads 1.83. The result for `CC1CCCN(S(=O)(=O)c2cc(Cl)ccc2Cl)C1` (stereo unspecified) reads 3.18 (active). The result for `O=C(O)C1=NN(c2ccc(S(=O)(=O)O)cc2)C(=O)C1` reads 1.74. Regarding `O=C(Nc1ccc(Br)cc1Br)C(Cl)Cl`, the fold change was -6.77. Regarding `Cc1cc2c(cc1C)-c1c(ssc1=Nc1ccc(S(N)(=O)=O)cc1)C(C)(C)N2`, the fold change was -1.69. The result for `OC[C@@H]1O[C@H](O[C@H]2O[C@H](CO[C@H]3O[C@H](CO)[C@H](O)[C@H](O)[C@H]3O)[C@@H](O)[C@H](O)[C@H]2O)[C@H](O)[C@H]1O` reads 2.81 (active).

For `N#C/C(=C\c1ccc2c(c1)OCO2)c1ccccn1`, the fold change was -2.23. The result for `O=C1NC(=S)N/C1=C\c1ccc(Cl)cc1Cl` reads 5.07 (active); that for `N#CC1=C(N)OC2=C(C(=O)CCC2)C1c1ccc2c(c1)OCO2` (stereo unspecified), 1.15; that for `CC(=O)Nc1nonc1NC(=O)C(F)(F)F`, -1.07. Regarding `CCN(CC)CCNc1ccc([N+](=O)[O-])cc1[N+](=O)[O-]`, the fold change is 3.5 (active). Take `O=[N+]([O-])c1ccc(Cl)cc1SCCO`: the fold change was 3.06 (active).

Regarding `CCCCc1sc(-c2c(C#N)c(N)nc3c2CCCC3)cc1[N+](=O)[O-]`, the fold change is -2.22. Consider `COc1cccc2c(C)nc(N=C(N)N)nc12`, for which the fold change is 1.65. For `Cc1[nH]nc2c1C1(CCSCC1)C(C#N)=C(N)O2`, the fold change is -1.42. The figure for `O=c1c2ccccc2c2nc3c(c(-c4ccccc4)c12)c(=O)c1ccccc13` is -1.07; for `C1CCN(c2nc3nonc3nc2N2CCCC2)C1` it is -1.59.

Regarding `O=c1/c(=C\c2ccco2)sc2nnc(-c3ccccc3)n12`, the fold change was -1.37.

`N#Cc1c(C(F)(F)F)cc(-c2cccs2)oc1=S`: the fold change was -2.59. With `CN(C)S(=O)(=O)Nc1cccc([N+](=O)[O-])c1`, the fold change was 1.12.

As for `CCc1nnc(NC(=O)CN(C)CCC#N)s1`, the fold change was -1.46. For `O=[N+]([O-])c1ccc(N2CCN(S(=O)(=O)c3ccc4ccccc4c3)CC2)c2ncccc12`, the fold change was -1.06. In the case of `CN(C)c1nc(N)nc(CN(C)S(=O)(=O)c2ccccc2)n1`, the fold change was -1.09. The figure for `O=[N+]([O-])c1ccc(Cl)cc1NCc1ccco1` is -1.31; for `N#Cc1c(N)nc2c(c1-c1cccc(Br)c1)CCCCC2` it is -1.02.

For the compound `CC(=O)OC1CCC2(C)C(=CCC3C2CCC2(C)C3CC3OC32[C@H](C)OC(C)=O)C1` (stereo partly specified), the fold change is 4.11 (active).

As for `O=S(=O)(Nc1ccc(S(=O)(=O)Nc2ccccc2Cl)cc1)c1ccc2c(c1)OCCO2`, the fold change is -1.07.

On to `OC(c1nc2ccccc2[nH]1)C(O)c1nc2ccccc2[nH]1` (stereo unspecified), for which the fold change is 3.31 (active). The figure for `C(=C/c1ccccc1)/CN1CCN(Cn2nnc3ccccc32)CC1` is -1.33; for `O=c1[nH]c(SCc2nc3ccc([N+](=O)[O-])cc3[nH]2)nc2ccccc12` it is “inactive”.

Take `O=[N+]([O-])c1ccc(Cl)c(S(=O)(=O)N2CCOCC2)c1`: the fold change is 3.45 (active). The figure for `N#C/C(=C/c1ccncc1)C(N)=S` is -1.8; for `C=C(C)n1c(=O)[nH]c2ccccc21` it is 1.29.
